CF NFkB block = inhibitors of PAF-induced NF-kB signaling, primary screen, cell-based, GFP fluorescence, uHTS; KKLEB NF-kB-GFP reporter, GFP fluorescence overnight; inhibition, % at 5 µM; 360,000 compounds, 0.86% hits;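 active = at least 50% inhibition at 5 µM, scaled per plate between neutral and stimulator controls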;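 also: PAF is a Pseudomonas aeruginosa culture filtrate used as stimulus; plate controls were PAF-stimulated DMSO wells for no effect and unstimulated DMSO wells for full effect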
HIF-2a block = HIF-2a reporter inhibitors, primary screen, luminescence, 786-0 RCC cells; 786-0 RCC cells HIF-2a reporter, luciferase luminescence, overnight; inhibition, % at 18.8 µM; 360,000 compounds, 0.72% hits;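 active = inhibition of the luminescence signal of 40% or more relative to plate controls, in a single-dose primary screen at 18.75 µM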
Peg3 promoter = Peg3 promoter-driven luciferase inhibitors, primary screen, cell-based, HeLa, luciferase luminescence; HeLa PEG-Prom luciferase reporter, overnight; inhibition, % at 20 µM; 360,000 compounds, 1.7% hits; AID 588405, 2011;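 active = inhibition of at least 50% at 20 µM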
KKLEB cytotox = cytotoxicity in KKLEB CF airway cells, primary screen, cytotoxicity control for CF NF-kB inhibitor project, cell-based, uHTS, fluorescence assay plates | KKLEB CF airway cells viability, ATPlite luminescence, overnight; active compounds read low; cells stimulated with P. aeruginosa culture filtrate | activity change (cytotoxicity), % at 5 µM | 360,000 compounds, 0.36% hits | AID 602141, 2011;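 active = corrected activity change at or below -50% at 5 µM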
LMP1 NFkB inh = EBV LMP1-driven NF-kappaB luciferase reporter inhibitors, primary screen, cell-based, luminescence, single point; LMP1-induced NF-kappaB luciferase reporter cells; inhibition, % at 12.5 µM; 350,000 compounds, 0.69% hits; AID 504558, 2011; in the data active = inhibition above about 41%; inconclusive = no clear call, values can overlap the other calls;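 also: 0% = neutral control wells and 100% = reference inhibitor control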
MITF TRPM1 inh = inhibitors of MITF-dependent TRPM1 promoter reporter, primary screen, cell-based, SK-MEL-5, single point, luciferase; SK-MEL-5 TRPM1 promoter luciferase, 24 h; inhibition, % at 12.5 µM; 330,000 compounds, 0.83% hits;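 active = mean inhibition across replicates of 60% or more, whatever share of single replicates reaches that level; inconclusive = some that reach 60%, reason not given; inactive = mean inhibition across replicates below 60%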
* marks the source's active call; other numbers are inactive results; ? = inconclusive; / = no result shown. Most compounds without a hit are left out; they make up all but 3% or so of the library.

SMILES	CF NFkB block	HIF-2a block	Peg3 promoter	KKLEB cytotox	LMP1 NFkB inh	MITF TRPM1 inh
COc1ccc(/C=C/CN2CCC(C(=O)NC(c3ccc(F)cc3)c3ccc4ccccc4n3)CC2)cc1 (stereo not drawn)	10	-25	102*	-18	/	/
O=C(Nc1nc2ccccc2n1CCN1CCOCC1)c1ccccc1	-1	-10	-5	-5	1	13
CC1=CC(C)(C)N2C(=O)C(=Nc3ccc(O)cc3)c3cccc1c32	13	9	10	9	-4	78*
CCC(C)Nc1ccc(NC(C)CC)cc1 (stereo not drawn)	60*	19	65*	-37	22	97*
Cc1ccc(C23CC4CC(CC(NC(=O)NCCN(C)C)(C4)C2)C3)cc1	11	5	34	-7	0	20
Cc1ccc(C(=O)NCC(=O)N(C)Cc2cccc(F)c2)s1	17	-23	-18	-12	51*	-9
CCOC(=O)c1ccc(NC(=O)c2nc[nH]c2C(=O)NCCCCNC(=O)c2[nH]cnc2C(=O)Nc2ccc(C(=O)OCC)cc2)cc1	45	1	97*	-36	-22	27
CC1CCCC(NC(=O)CSc2ccc(F)cc2)C1C (stereo not drawn)	12	-3	2	4	-3	-9
COc1ccc(CN2C(=O)C(CC(=O)NCC3CCCCC3)CC(C(=O)N3CCOCC3)=C2C)cc1 (stereo not drawn)	-8	-2	3	14	2	/
O=C(Nc1ccc(F)cc1)C(c1ccccc1OC(F)(F)F)N1CCN(c2cccc(C(F)(F)F)n2)CC1 (stereo not drawn)	/	1	/	/	/	/
CC1(C(=O)Nc2cccc(Oc3ccccc3)c2)CCN1Cc1ccccc1OC(F)F (stereo not drawn)	24	7	2	-21	/	/
O=C(Nc1ccccc1F)c1csc([C@@H]2C[C@H](O)[C@@H](CO)O2)n1	-17	-23	-10	-7	/	/
CCOC(=S)SCC(=O)Nc1nc(-c2ccc(Br)cc2)cs1	66*	-260	-5	-40	-5	59
Cc1cc(Cl)ccc1NC(=O)/N=C1/NC(=O)CS1	-10	-10	-24	16	/	/
CCOC(=O)C1CCCN(C(=O)c2cc(F)cc(F)c2)CC1 (stereo not drawn)	6	9	12	-2	/	/
N#C/C(=C\C=C\c1ccccc1)C(=O)NCc1ccco1	-18	-2	53*	-2	-11	2
COc1cccc(NC(=O)CN(C)C(=O)c2cc(-c3cccc(Br)c3)nc3ccccc23)c1	-25	-9	71*	-7	-4	11
O=C(NC(CO)(CO)CO)c1coc(=O)c(Br)c1	20	-13	3	3	-4	-11
Cc1ccc(C2(C)NC(=O)N(CC(=O)NCCN3C(=O)S/C(=C\c4cccnc4)C3=O)C2=O)cc1 (stereo not drawn)	15	-1	-3	4	-3	-10
O=C(NCc1ccc(F)cc1)c1cc(C2CCCN(S(=O)(=O)c3ccccc3)C2)on1 (stereo not drawn)	-3	18	25	4	/	/
Cc1ccc2c(Cl)cc(Cl)c(O)c2n1	52*	6	46	-35	40	73*
COc1ccc2nc3cc(Cl)ccc3c(Nc3cc(C(C)C)c(O)cc3C)c2c1	38	-4	105*	-56*	19	10
OC(c1ccccc1)c1nc(-c2ccc(Cl)cc2)cs1 (stereo not drawn)	-62	-223	-205	13	/	/
O=C(NCCCCCCNC(=O)OCc1ccccc1)OCc1ccccc1	-11	1	2	-11	-2	-11
COc1cc(/C=C(\C#N)c2nc3ccccc3s2)ccc1OCC(=O)Nc1ccccc1	21	-1	22	-23	-3	8
SMILES	CF NFkB block	HIF-2a block	Peg3 promoter	KKLEB cytotox	LMP1 NFkB inh	MITF TRPM1 inh
CC1CCCN(CCCNC(=O)c2ccc3c(c2)N(Cc2cccc(Cl)c2)C(=O)c2ccccc2S3=O)C1 (stereo not drawn)	2	8	57*	0	-4	/
COc1cc(C(=O)Oc2c(OC)cc(C(=S)N3CCOCC3)cc2OC)cc(OC)c1OC	5	19	16	0	5	19
C=CCN(C(=O)CSc1nc2ccsc2c(=O)n1Cc1ccccn1)c1ccccc1	-28	-82	-47	22	-1	-15
O=C(O)COc1ccc(C=C2SC(=S)N(c3ccccc3)C2=O)cc1	-4	43*	-33	2	-3	12
CC(C)CN(C(=O)COC(=O)c1ccc([N+](=O)[O-])s1)c1c(N)n(Cc2ccccc2)c(=O)[nH]c1=O	-3	-11	-13	15	8	60*
FC(F)(F)c1ccc(-c2cccc3c2C2CC3CCN2C(=S)NCCc2ccccc2)cc1 (stereo not drawn)	5	7	-2	-4	/	/
COc1ccc(/C=C2\SC(=S)N(CCC(=O)Nc3ccccc3C(=O)O)C2=O)cc1	2	71*	-24	2	34	6
Cc1ccc(N=C2NC(=O)/C(=C/c3cccs3)S2)cc1C	52*	-108	-69	-19	-5	-25
CCCCN1C2CCCC1CC(NC(=O)C1CCCCC1)C2 (stereo not drawn)	1	3	12	1	51*	4
COc1ccc2[nH]c(C)c(CCN3C(=O)OC(C)(C)C3(C)O)c2c1 (stereo not drawn)	7	3	-6	4	90*	-7
COc1cc2c(cc1NC(=O)c1cc(-c3cccnc3)nc3ccc(C)cc13)oc1ccccc12	9	-30	63*	-21	13	-13
COc1ccccc1NC(=O)Nc1nc(C(N)CC(C)C)cs1 (stereo not drawn)	-4	5	61*	-4	/	/
O=[N+]([O-])c1ccc(N2CCCCC2)cc1NCCOc1ccccc1	15	-86	-40	-24	-11	-10
O=c1[nH]c(CSc2nc3ccccc3o2)nc2c1cnn2-c1ccccc1	-3	16	53*	-5	3	1
CC(C)C[C@]1(c2ccccc2)ON(c2ccccc2C(F)(F)F)C1=O	-8	25	33	5	-1	1
Cc1cc(Sc2nc(N)ncc2[N+](=O)[O-])ncn1	38	3	79*	-2	4	24
CCc1ccc(S(=O)(=O)/N=C2\C=C(NS(=O)(=O)c3ccccc3)C(=O)c3ccccc32)cc1	69*	-63	-33	-10	-4	20
CN(C)c1ccc(/C=C/c2nc3ccccc3c(=O)[nH]2)cc1	-16	-87	21	-77*	48*	52

Screening data as filed in PubChem.
